From PMC4336329 (PLoS ONE, 2015)
The whole screen tested about 310,000 compounds, of which about 2,200 (0.71%) showed an effect of 50% or more. The effect is printed as a negative number. The sample holds strong results, similar compounds and a random draw of the others, so the mix is not that of the screen.

Biological target: human ether-à-go-go-related gene (hERG) potassium channel (human, UniProt Q12809)
Test: primary screen, population patch clamp on CHO cells stably expressing hERG; higher = less effect of the substance

Chain of human ether-à-go-go-related gene (hERG) potassium channel (Q12809 whole entry, looked up): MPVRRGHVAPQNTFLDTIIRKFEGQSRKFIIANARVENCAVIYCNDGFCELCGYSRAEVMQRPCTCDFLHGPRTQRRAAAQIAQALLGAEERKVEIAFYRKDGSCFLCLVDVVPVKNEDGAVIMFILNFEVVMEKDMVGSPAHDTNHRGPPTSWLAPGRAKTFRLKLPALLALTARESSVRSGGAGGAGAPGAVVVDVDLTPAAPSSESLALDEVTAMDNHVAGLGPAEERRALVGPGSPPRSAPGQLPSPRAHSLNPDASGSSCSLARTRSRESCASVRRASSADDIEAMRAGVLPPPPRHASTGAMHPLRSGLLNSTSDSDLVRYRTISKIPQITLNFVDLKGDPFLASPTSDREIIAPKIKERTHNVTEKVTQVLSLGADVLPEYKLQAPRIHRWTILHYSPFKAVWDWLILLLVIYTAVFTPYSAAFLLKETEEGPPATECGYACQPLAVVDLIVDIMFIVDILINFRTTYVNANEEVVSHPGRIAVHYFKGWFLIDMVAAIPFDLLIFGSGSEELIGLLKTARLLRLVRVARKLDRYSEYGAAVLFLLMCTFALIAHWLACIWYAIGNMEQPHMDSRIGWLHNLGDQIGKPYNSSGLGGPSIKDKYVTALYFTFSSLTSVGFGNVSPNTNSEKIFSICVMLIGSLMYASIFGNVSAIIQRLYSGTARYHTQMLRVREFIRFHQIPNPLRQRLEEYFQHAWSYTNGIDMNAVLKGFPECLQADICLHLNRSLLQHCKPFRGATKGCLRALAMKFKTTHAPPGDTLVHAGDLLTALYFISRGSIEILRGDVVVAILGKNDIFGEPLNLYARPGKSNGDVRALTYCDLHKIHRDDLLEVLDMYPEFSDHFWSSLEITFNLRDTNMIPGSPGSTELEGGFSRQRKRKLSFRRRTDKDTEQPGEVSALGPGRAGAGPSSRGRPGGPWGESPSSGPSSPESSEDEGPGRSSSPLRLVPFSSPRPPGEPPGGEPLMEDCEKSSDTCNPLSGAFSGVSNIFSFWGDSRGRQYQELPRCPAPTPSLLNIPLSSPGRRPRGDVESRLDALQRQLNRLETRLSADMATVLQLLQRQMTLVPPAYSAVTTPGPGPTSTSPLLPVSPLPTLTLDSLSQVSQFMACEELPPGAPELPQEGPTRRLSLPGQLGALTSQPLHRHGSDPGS

Going from `C=CCNC(=O)NS(=O)(=O)c1ccc(C)cc1` to `Cc1ccc(C2(C)NC(=O)N(CC(=O)Nc3cc(S(=O)(=O)N4CCOCC4)ccc3C)C2=O)cc1` (stereo not drawn), the “hERG current change (%, negative = inhibition) at 1uM” value falls from 16.6% to -9.42%.

Going from `Cc1cccn2c(=O)c3cc(C(=O)NCCCn4ccnc4)n(C)c3nc12` to `Cc1cccn2c(=O)c3cc(C(=O)NCCc4ccccc4)c(=N)n(CCCn4ccnc4)c3nc12`, the “hERG current change (%, negative = inhibition) at 1uM” value falls from 2.55% to -61.3%.

First: Cc1cccn2c(=O)c3cc(C(=O)NCCN4CCOCC4)c(=N)n(CCc4ccccc4)c3nc12
Second: Cc1cccn2c(=O)c3cc(C(=O)NC(C)c4ccccc4)c(=N)n(CCCn4ccnc4)c3nc12 (stereo not drawn)
The “hERG current change (%, negative = inhibition) at 1uM” value of the first is lower: -71.8% for the first, -10.8% for the second.

Compared with `COC(=O)c1ccc(/C=N/OCC(=O)NCc2ccc(F)cc2)cc1`, `CC(C)(C)c1ccc(/C=N/OCC(=O)NCc2ccc(F)cc2)cc1` is higher in “hERG current change (%, negative = inhibition) at 1uM” value: 3.32% for the first, 11.5% for the second.

Going from `O=C(CO/N=C/c1ccc(OC(F)F)cc1)NCc1ccc(F)cc1` to `CC(C)Oc1ccc(CN2CCC(n3nccc3NC(=O)c3cccnc3)CC2)cc1`, the “hERG current change (%, negative = inhibition) at 1uM” value falls from -52% to -52.6%.

First: O=C(NCc1cc(C(F)(F)F)cc(C(F)(F)F)c1)C1CC(c2ccc(C(F)(F)F)cc2)=NO1 (stereo not drawn)
Second: Cc1cc(C)c2nc(N3CCC(C(=O)NCc4cccnc4)CC3)sc2c1
The “hERG current change (%, negative = inhibition) at 1uM” value of the first is higher: 18.6% for the first, -50.6% for the second.

First: CN1CCN(CCN2CCn3c2nc2ccccc23)CC1.Cl
Second: Cl.c1ccc2c(c1)nc1n2CCN1CCN1CCCC1
The “hERG current change (%, negative = inhibition) at 1uM” value of the first is lower: 5.64% for the first, 18.3% for the second.

Going from `Cl.c1ccc(CN2CCN(CCN3CCn4c3nc3ccccc34)CC2)cc1` to `O=S(=O)(c1ccccc1)N1CCN(c2ccnc3cc(Cl)ccc23)CC1`, the “hERG current change (%, negative = inhibition) at 1uM” value falls from -62.3% to -79.9%.

Compared with `COc1ccc(CN(C)C(c2ccccc2)c2nnnn2-c2ccccc2C)c(OC)c1C` (stereo not drawn), `COc1ccc(-c2cc(-c3ccc(C)cc3)nc(SCc3nnc(-c4ccccc4)o3)c2C#N)cc1OC` is lower in “hERG current change (%, negative = inhibition) at 1uM” value: 11.5% for the first, 8.98% for the second.

Going from `CCn1c(CC(=O)Nc2ccccc2)nnc1SCC(=O)NC1CCCC1` to `Cn1c(SCC(=O)NC(=O)Nc2ccccc2)nnc1-c1ccncc1`, the “hERG current change (%, negative = inhibition) at 1uM” value rises from 5.86% to 9.09%.

First: Cc1cc(C)c2nc(N3CCC(C(=O)NCc4ccccn4)CC3)sc2c1
Second: Cc1cc(=O)n2nc(N3CCC(C(=O)NCc4cccnc4)CC3)sc2n1
The “hERG current change (%, negative = inhibition) at 1uM” value of the first is higher: 9.75% for the first, 6.87% for the second.

First: O=S(=O)(c1cccs1)N1CCN(c2ccnc3cc(Cl)ccc23)CC1
Second: O=S(=O)(c1ccc(Br)s1)N1CCN(c2ccnc3cc(Cl)ccc23)CC1
The “hERG current change (%, negative = inhibition) at 1uM” value of the first is lower: -2.74% for the first, 6.07% for the second.

Compared with `Clc1ccc2c(N3CCNCC3)ccnc2c1`, `N#Cc1cccc(S(=O)(=O)N2CCN(c3ccnc4cc(Cl)ccc34)CC2)c1` is lower in “hERG current change (%, negative = inhibition) at 1uM” value: -15.4% for the first, -57.2% for the second.

Compared with `Cc1ccc(S(=O)(=O)N2CCN(c3ccnc4cc(Cl)ccc34)CC2)cc1C`, `O=S(=O)(c1cccc(Br)c1)N1CCN(c2ccnc3cc(Cl)ccc23)CC1` is lower in “hERG current change (%, negative = inhibition) at 1uM” value: 21.6% for the first, 10.2% for the second.

Compared with `O=S(=O)(c1ccccc1OC(F)(F)F)N1CCN(c2ccnc3cc(Cl)ccc23)CC1`, `O=[N+]([O-])c1ccc(S(=O)(=O)N2CCN(c3ccnc4cc(Cl)ccc34)CC2)cc1` is lower in “hERG current change (%, negative = inhibition) at 1uM” value: 9.89% for the first, -77.8% for the second.

Compared with `Cc1ccc(NC2CCCN(C(=O)c3ccc(-n4ccnc4)cc3)C2)cc1C` (stereo not drawn), `Cc1ccccc1CN1CCC(n2nccc2NC(=O)c2cccnc2)CC1` is higher in “hERG current change (%, negative = inhibition) at 1uM” value: -4.71% for the first, 4.68% for the second.

First: CS(=O)(=O)N1N=C(c2ccco2)CC1c1ccccc1Cl (stereo not drawn)
Second: Cn1c2ccccc2c2nnc(SC3CCOC3=O)nc21 (stereo not drawn)
The “hERG current change (%, negative = inhibition) at 1uM” value of the first is higher: 9.15% for the first, 3.35% for the second.

Going from `CCn1nc(C)c(/C=N/NC(=O)CSc2ccccn2)c1C` to `COCCn1c(SCC(=O)c2c[nH]c3ccccc23)nnc1-c1ccncc1`, the “hERG current change (%, negative = inhibition) at 1uM” value falls from 10.3% to 7.84%.

Going from `O=C(Nc1ccc(Cl)cc1)c1cncs1` to `O=C(Nc1ccnn1C1CCN(Cc2ccc(Cl)cc2)CC1)C1CCCC1`, the “hERG current change (%, negative = inhibition) at 1uM” value falls from 11.3% to -37.2%.

Compared with `CC(C)n1cc(CN2CCC(n3nccc3NC(=O)C3CCCC3)CC2)cn1`, `CC(C)Cc1ccc(CN2CCC(n3nccc3NC(=O)C3CCCC3)CC2)cc1` is lower in “hERG current change (%, negative = inhibition) at 1uM” value: 6.1% for the first, -16.9% for the second.

Compared with `CCc1ccc(CN2CCC(n3nccc3NC(=O)C3CCCC3)CC2)cc1`, `COC(=O)c1ccc(CN2CCC(n3nccc3NC(=O)C3CCCC3)CC2)cc1` is higher in “hERG current change (%, negative = inhibition) at 1uM” value: -68.2% for the first, -26.7% for the second.

Going from `COc1cc(CN2CCC(n3nccc3NC(=O)C3CC3)CC2)cc(OC)c1` to `CC(C)Oc1ccc(CN2CCC(n3nccc3NC(=O)C3CC3)CC2)cc1`, the “hERG current change (%, negative = inhibition) at 1uM” value falls from -29.5% to -68.4%.

First: O=C(Nc1ccnn1C1CCN(Cc2ccccc2OC(F)F)CC1)c1cccnc1
Second: COC(=O)c1ccc(CN2CCC(n3nccc3NC(=O)C3CC3)CC2)cc1
The “hERG current change (%, negative = inhibition) at 1uM” value of the first is higher: 2.05% for the first, -6.68% for the second.

Compared with `CC(Cc1ccc(Cl)cc1)N1CCC(n2nccc2NC(=O)C2CCCC2)CC1` (stereo not drawn), `Cl.O=C(NCCN1CCCC1)c1ccc(Cl)cc1Cl` is higher in “hERG current change (%, negative = inhibition) at 1uM” value: -67.5% for the first, 16.6% for the second.

First: O=C(N/N=C(\CC(=O)c1cccs1)C(F)(F)F)c1cccnc1
Second: COc1cccc(OCc2cc(C(=O)NCc3cnc4ccccn34)no2)c1
The “hERG current change (%, negative = inhibition) at 1uM” value of the first is higher: 12.7% for the first, 3.98% for the second.

Going from `O=C(NCC1(N2CCCCC2)CCCCC1)C1CC(=O)N(c2ccc3c(c2)OCCO3)C1` (stereo not drawn) to `COc1cc(C2NC(=O)C(C#N)=C(S)N2c2ccc(C)cc2)ccc1OC(C)C` (stereo not drawn), the “hERG current change (%, negative = inhibition) at 1uM” value falls from 14.3% to 9.81%.

First: COc1cc(OC)cc(C(=O)NCCCn2ccnc2)c1
Second: O=C(O)C(C(O)c1ccc([N+](=O)[O-])cc1)[n+]1ccccc1.[Br-] (stereo not drawn)
The “hERG current change (%, negative = inhibition) at 1uM” value of the first is higher: 18.8% for the first, 18.1% for the second.
